The values below come from PubChem BioAssay (Tox21).

Records with an inconclusive call do not appear. A call without a number means that no potency is given here. The source made the active and inactive calls. The call rests on the fitted dose curve; in most records, active means well fitted cell-killing curve with a large enough effect in the repeat runs; inconclusive means weak or mixed curves; inactive means flat fitted curve, though single readings scatter.
Potency means the concentration at half of the fitted maximal effect.

A short description of the assay: qHTS assay to identify small molecule antagonists of the estrogen related receptor (ERR) signaling pathway - cell viability counter screen (AID 1224818). The conditions noted are these: ERR reporter cell line viability counter screen; series mostly up to 46.1 µM. The procedure, abridged: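 Cytotoxicity counter screen: fluorescence from CellTiter-Fluor, added after 17.5 h compound exposure at 37 C and read 30 min later. ERR cell line seeded at 2,000 cells/well, preincubated 6 h before dosing.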
Background: Quantitative high-throughput screening tests each substance at several concentrations.
Turning to `CCCN(CCc1ccccc1)C1CCc2c(O)cccc2C1` (stereo not given), the Potency entry was “inactive”.
In the case of `O=C(O)Cc1ccc(O)c(O)c1`, the Potency result is “inactive”.
Consider `S=C(S)OC1CC2CC1C1CCCC21` (stereo not given), for which the Potency result is “inactive”.
Then `[Li+]`, with “inactive”; and `Nc1nc(N)c2nc(CNc3ccc(C(=O)NC(CCC(=O)O)C(=O)O)cc3)cnc2n1` (stereo not given), with “inactive”; and `CN1CCc2ccccc2Cc2[nH]c3ccccc3c2CC1`, with “inactive”.
As for `NCC(O)C1CCCCCCC1` (stereo not given), the Potency entry is “inactive”.
With `O=C(O)C1CCCN(CCC=C(c2ccccc2)c2ccccc2)C1` (stereo not given) the entry was “inactive”; with `CCCCC#Cc1nc(NC)c2ncn([C@@H]3O[C@H](CO)[C@@H](O)C3O)c2n1` (stereo not given in full), “inactive”; with `N[C@@H](CS(=O)O)C(=O)O`, “inactive”.
With `O=C1NC(=O)C(c2ccccc2[N+](=O)[O-])=C1Nc1ccc(O)c(Cl)c1` the entry was “inactive”.
With `Nc1ncnc2c1nc(Br)n2C1OC2COP(=O)(O)O[C@@H]2C1O` (stereo not given in full) the entry was “inactive”; with `COc1ccccc1CNCCCCCCNCCCCCCCCNCCCCCCNCc1ccccc1OC`, “inactive”.
`O=c1c(O)c(-c2cc(O)c(O)c(O)c2)oc2cc(O)cc(O)c12`: the Potency result is “inactive”.
As for `Cc1cc2c(cc1Cl)N(C(=O)Nc1ccnc3ccccc13)CC2`, the Potency result is “inactive”.
Turning to `Cc1cn([C@H]2CC(N=[N+]=[N-])[C@@H](CO)O2)c(=O)[nH]c1=O` (stereo not given in full), the Potency entry was “inactive”.
`CN1[C@@H](CC(=O)c2ccccc2)CCC[C@H]1C[C@H](O)c1ccccc1`: the Potency entry was “inactive”.
Then `NCC1OC(OC2C(O)[C@@H](OC3C(O)C(N)CC(N)C3OC3OC(CO)C(O)C(O)C3N)O[C@@H]2CO)C(N)C(O)C1O` (stereo not given in full), with “inactive”; and `O=C(O)C1CCCNC1` (stereo not given), with “inactive”.
With `O=C(Nc1ccc2[nH]ncc2c1)C1CCC1` the entry was “inactive”; with `CCCCOc1cc(CC2CNC(=O)N2)ccc1OC` (stereo not given), “inactive”.
For `O=Nc1c(-c2c(O)[nH]c3cc(Br)ccc23)[nH]c2ccccc12`, the Potency is 16.2 µM (active).
With `CNCCC=C1c2ccccc2CCc2ccccc21` the entry was “inactive”; with `CC(C)C[C@H](NC(=O)[C@H](O)[C@H](N)Cc1ccccc1)C(=O)O`, “inactive”; with `CCNC(=O)[C@H]1O[C@@H](n2cnc3c(N)nc(NCCc4ccc(CCC(=O)O)cc4)nc32)[C@H](O)C1O` (stereo not given in full), “inactive”.
With `O=C1Cc2c([nH]c3ccc(Br)cc23)-c2ccccc2N1` the entry was “inactive”.
With `Cc1nc(N=Nc2ccc(C(=O)O)cc2)c(COP(=O)(O)O)c(C=O)c1O`, the Potency entry was “inactive”.
Then `O=c1ccn([C@@H]2O[C@H](COP(=O)(O)OP(=O)(O)O)[C@@H](O)[C@H]2O)c(=O)[nH]1`, with “inactive”; and `O=C(N[C@@H](Cc1ccccc1)C(=O)CCl)OCc1ccccc1`, with 19.6 µM (active).
Then `NC(=O)c1ccc2[nH]ccc2c1`, with “inactive”.
With `CCCCCCCCCCCCCCCCCC(=O)OC(CC(=O)O)C[N+](C)(C)C` (stereo not given) the entry was “inactive”; with `CS(=O)(=O)c1cccc(CNc2nc(Nc3ccc4c(c3)CCC(=O)N4)ncc2C(F)(F)F)c1`, “inactive”.
On to `O=[N+]([O-])c1cccc2cn[nH]c12`, for which the Potency result was “inactive”.
On to `CN=C(N)NCCC[C@H](N)C(=O)O`, for which the Potency result is “inactive”.
Then `NCCC1CCCC(CCN)N1` (stereo not given), with “inactive”; and `CC(O)C(O)[C@H]1CNc2nc(N)[nH]c(=O)c2N1` (stereo not given in full), with “inactive”; and `CCCCCC[C@@H]([C@@H](C)O)n1cnc2c(N)ncnc21`, with “inactive”.
With `NC(=O)CC[C@H](N)C(=O)O` the entry was “inactive”.
Then `NC(=O)C(=O)O`, with “inactive”; and `CCC(=O)N1CCN(C(=O)c2ccccc2)CC1`, with “inactive”.
